Compound activity deposited in PubChem by National Center for Advancing Translational Sciences (NCATS).
Shown is part of a subset that was picked to be rich in hits.
nsP2pro primary – Primary qHTS for inhibitors of NSP2Pro chikungunya virus (CHIKV) | Polyprotein P1234 (Chikungunya virus (strain S27-African prototype)), Q8JUX6 | FRET peptide cleavage, nsP2pro, fluorescence 1 h | Potency, µM (top dose mostly 24.9 µM), for the others: at the top dose activity change, negative = inhibition, actives largely listed as inhibitors | 31,000 compounds, 1.1% hits | AID 1964107, 2024; also: nearly all actives have a fitted effect of over 60% in size
Target sequence (Q8JUX6 whole entry, looked up): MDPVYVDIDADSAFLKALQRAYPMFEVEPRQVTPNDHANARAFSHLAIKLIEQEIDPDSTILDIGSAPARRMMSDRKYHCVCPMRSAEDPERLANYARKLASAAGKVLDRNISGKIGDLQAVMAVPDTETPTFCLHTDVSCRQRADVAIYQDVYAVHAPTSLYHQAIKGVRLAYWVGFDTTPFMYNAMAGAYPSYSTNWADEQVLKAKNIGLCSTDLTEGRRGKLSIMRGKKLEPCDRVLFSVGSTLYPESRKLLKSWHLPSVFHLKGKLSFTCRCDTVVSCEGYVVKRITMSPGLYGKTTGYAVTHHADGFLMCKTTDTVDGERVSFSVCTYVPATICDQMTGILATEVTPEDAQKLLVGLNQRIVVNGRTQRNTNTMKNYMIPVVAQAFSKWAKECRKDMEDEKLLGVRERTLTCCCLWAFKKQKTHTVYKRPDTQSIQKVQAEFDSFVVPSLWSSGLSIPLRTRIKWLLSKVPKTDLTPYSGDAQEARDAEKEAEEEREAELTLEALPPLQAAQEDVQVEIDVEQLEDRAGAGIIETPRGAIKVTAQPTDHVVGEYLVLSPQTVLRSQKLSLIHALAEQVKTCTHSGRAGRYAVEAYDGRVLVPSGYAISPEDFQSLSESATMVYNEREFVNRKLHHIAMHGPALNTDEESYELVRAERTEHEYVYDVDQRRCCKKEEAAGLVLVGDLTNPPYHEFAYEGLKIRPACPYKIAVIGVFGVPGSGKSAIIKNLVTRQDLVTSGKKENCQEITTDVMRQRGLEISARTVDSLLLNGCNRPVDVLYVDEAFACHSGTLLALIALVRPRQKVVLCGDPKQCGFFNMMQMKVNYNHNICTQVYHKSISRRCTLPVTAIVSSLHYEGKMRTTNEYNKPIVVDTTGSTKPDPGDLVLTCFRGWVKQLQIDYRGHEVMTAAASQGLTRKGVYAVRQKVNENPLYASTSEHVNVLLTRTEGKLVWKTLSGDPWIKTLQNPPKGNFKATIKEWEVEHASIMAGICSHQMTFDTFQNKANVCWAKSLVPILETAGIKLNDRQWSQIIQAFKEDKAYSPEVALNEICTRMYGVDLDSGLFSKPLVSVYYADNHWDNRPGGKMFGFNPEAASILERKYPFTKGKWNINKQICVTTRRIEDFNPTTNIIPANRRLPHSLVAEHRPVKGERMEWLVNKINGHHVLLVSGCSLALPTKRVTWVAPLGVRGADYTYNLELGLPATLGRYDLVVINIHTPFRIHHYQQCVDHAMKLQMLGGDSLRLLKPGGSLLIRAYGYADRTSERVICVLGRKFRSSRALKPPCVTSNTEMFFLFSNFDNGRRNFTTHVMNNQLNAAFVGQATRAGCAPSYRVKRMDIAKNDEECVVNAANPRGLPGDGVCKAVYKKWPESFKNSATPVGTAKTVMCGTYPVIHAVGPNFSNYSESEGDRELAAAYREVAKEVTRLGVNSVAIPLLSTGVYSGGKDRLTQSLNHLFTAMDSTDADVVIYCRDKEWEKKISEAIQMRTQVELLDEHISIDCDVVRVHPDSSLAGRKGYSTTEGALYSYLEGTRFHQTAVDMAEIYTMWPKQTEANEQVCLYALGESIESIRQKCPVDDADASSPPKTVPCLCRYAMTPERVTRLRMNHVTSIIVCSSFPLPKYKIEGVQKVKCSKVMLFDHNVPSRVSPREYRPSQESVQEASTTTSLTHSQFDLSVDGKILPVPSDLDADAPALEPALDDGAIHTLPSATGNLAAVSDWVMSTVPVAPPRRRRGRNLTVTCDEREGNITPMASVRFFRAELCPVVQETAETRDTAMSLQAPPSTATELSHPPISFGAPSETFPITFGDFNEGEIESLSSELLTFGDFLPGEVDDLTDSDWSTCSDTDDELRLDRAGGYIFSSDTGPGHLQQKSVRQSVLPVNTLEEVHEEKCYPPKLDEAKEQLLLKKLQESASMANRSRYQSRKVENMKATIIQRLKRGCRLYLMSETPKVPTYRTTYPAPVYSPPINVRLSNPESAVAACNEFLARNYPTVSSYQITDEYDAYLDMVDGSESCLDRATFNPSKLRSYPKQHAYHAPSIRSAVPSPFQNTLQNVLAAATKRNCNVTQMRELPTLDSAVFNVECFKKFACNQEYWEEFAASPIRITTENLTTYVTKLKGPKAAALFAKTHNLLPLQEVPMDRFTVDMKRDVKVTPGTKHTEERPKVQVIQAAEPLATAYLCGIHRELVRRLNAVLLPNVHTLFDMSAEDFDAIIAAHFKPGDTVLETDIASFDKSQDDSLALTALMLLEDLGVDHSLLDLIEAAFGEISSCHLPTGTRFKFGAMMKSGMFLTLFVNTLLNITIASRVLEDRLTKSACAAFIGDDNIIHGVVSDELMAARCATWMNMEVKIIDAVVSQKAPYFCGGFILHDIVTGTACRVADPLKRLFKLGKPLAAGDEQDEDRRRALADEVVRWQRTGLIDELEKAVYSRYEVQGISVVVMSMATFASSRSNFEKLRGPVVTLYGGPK
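FRET cleavage of 2.5 uM peptide 2 by 150 nM CHIKV protease domain at pH 8.0 (Tris, Tween 20). Compounds at 7 concentrations (up to 25 uM) preincubated 15 min. Fluorescence read after 1 h at room temperature.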
nsP2 cell sec – Secondary cell base assay for inhibitors of NSP2Pro Chikungunya virus (CHIKV) | AID 1964100, 2024 | cell-based CHIKV nsP2 protease reporter assay | shares compounds with nsP2pro primary | 450 compounds, 10% hits | Potency, µM (doses to about 51.1 µM), inactives show at the top dose activity change, negative = inhibition, hits mostly inhibitors; also: nearly all actives have a fitted effect of over 70% in size
CHIKV NSP2 FL – Selectivity profile for inhibitors of NSP2Pro chikungunya virus (CHIKV): Full length NSP2 enzyme counterscreen (CHIKV-NSP2). Full-length CHIKV NSP2 protease enzymatic counterscreen. 410 compounds, 39% hits. shares compounds with nsP2pro primary. Potency, µM (top dose mostly 50.7 µM), for the others: at the highest dose activity change, negative = inhibition, actives largely listed as inhibitors; also: nearly all actives have a fitted effect of over 65% in size
Furin counter – Selectivity profile for inhibitors of NSP2Pro chikungunya virus (CHIKV): Human furin counterscreen | Recombinant human furin enzymatic counterscreen, fluorogenic substrate | Potency, µM (series often up to 50.6 µM), inactives show at the highest dose activity change, negative = inhibition, actives largely listed as inhibitors | shares compounds with nsP2pro primary | AID 1964102, 2024 | 410 compounds, 6% hits
nsP2 NS23 pep – Selectivity profile for inhibitors of NSP2Pro chikungunya virus (CHIKV): Endogenous NS2/3 peptide Counterscreen; shares compounds with nsP2pro primary; 410 compounds, 34% hits; Purified CHIKV nsP2 protease, endogenous NS2/3 peptide cleavage; AID 1964103, 2024; Potency, µM (titrated, usually from 51 µM), for the others: at the top dose activity change, negative = inhibition, most hits filed as inhibitors; also: nearly all actives have a fitted effect of over 55% in size
Papain cs – Selectivity profile for inhibitors of NSP2Pro chikungunya virus (CHIKV): Papain Counterscreen; 410 compounds, 5% hits; shares compounds with nsP2pro primary; Potency, µM (highest dose often 51 µM), inactives show at the highest dose activity change, negative = inhibition, actives largely listed as inhibitors; AID 1964104, 2024; purified papain protease activity, enzymatic inhibition
nsP2pro confirm – Confirmatory qHTS for inhibitors of NSP2Pro chikungunya virus (CHIKV). shares compounds with nsP2pro primary. CHIKV nsP2 protease enzymatic activity, qHTS. Potency, µM (series often up to 25.5 µM), without a hit: at the highest dose activity change, negative = inhibition, most hits filed as inhibitors. 410 compounds, 43% hits. AID 1964105, 2024; also: nearly all actives have a fitted effect of over 75% in size
HCV NS3 4A cs – Selectivity profile for inhibitors of NSP2Pro chikungunya virus (CHIKV): NS34A-HCV Counterscreen; shares compounds with nsP2pro primary; HCV NS3/4A protease biochemical counterscreen; Potency, µM (top dose mostly 50.9 µM), most hits filed as inhibitors; 410 compounds, 20% hits; AID 1964106, 2024; also: nearly all actives have a fitted effect of over 55% in size
The depositor's hits bear a star; i = inactive; ? = inconclusive; ! = repeats disagree; [ ] = another dose, or the depositor's remark. Calls follow the shape of the full dose curve. % is scaled to controls: 0 for no effect and ±100 for the full control effect; potency is read from the fitted curve at half-maximal effect.

SMILES | nsP2pro primary | others
COc1ccc(C(=O)N2CCC(Cn3c(C)cnc3C3CCC3)CC2)c(OC)c1 | -2.7%
COc1cc(O)c(C(CC(=O)N2CC(C)CC(C)C2)c2ccc3c(c2)OCCO3)c(OC)c1 (centres undefined) | 1.7%
CCS(=O)(=O)c1ncc(Cl)c(C(=O)Nc2ccccc2)n1 | 71.8%
O=C(Nc1cccc(F)c1)c1cc(-c2ccc[nH]2)n[nH]1 | 88.2%
COC(=O)c1ccc(O)c2ncccc12 | i
CS(=O)(=O)c1ncc(Cl)c(C(=O)N2CCN(c3cccc(Cl)c3)CC2)n1 | 1.58µM* | nsP2 cell sec=1.46µM*;CHIKV NSP2 FL=5.8µM*;Furin counter=3.7%;nsP2 NS23 pep=8.19µM*;Papain cs=-3.1%;nsP2pro confirm=4.49µM*;HCV NS3 4A cs=i
C=C1CC23CC1CCC2C12OC(=O)C(C)(C(O)C(O)C1O)C2C3C(=O)O (centres undefined) | ? | nsP2 cell sec=3.3%[33.5 µM];CHIKV NSP2 FL=?;Furin counter=-3.7%[33.5 µM];nsP2 NS23 pep=-22.3%[33.5 µM];Papain cs=-10.7%[33.5 µM];nsP2pro confirm=?;HCV NS3 4A cs=i
CC(C)=C1C/C=C(\C)CC/C=C(\C)CC1=O | 0.1%
C=CC(=O)N1CCC([C@@H]2CCNc3c(C(N)=O)c(-c4ccc(Oc5ccccc5)cc4)nn32)CC1 | -5.3%
Nc1nc(O)c(C2=C3C(=Nc4ccccc43)C(=O)NCC2)[nH]1 | ? | nsP2 cell sec=6.3%;CHIKV NSP2 FL=-2.8%;Furin counter=-8.8%;nsP2 NS23 pep=-11.6%;Papain cs=-13.9%;nsP2pro confirm=-21.1%;HCV NS3 4A cs=i
CO/N=C(/C(=O)N[C@@H]1C(=O)N2C(C(=O)OCOC(=O)C(C)(C)C)=C(C)CS[C@H]12)c1csc(N)n1 | -25.0%
COCCCNC(=O)c1cnc2n[nH]c(-c3ccccc3)c2n1 | 1.3%[39.2 µM]
O=C1Nc2ccccc2C(O)(c2ccccc2)C1O (centres undefined) | -14.7%
Fc1ccccc1-c1nc(-c2cccc(-c3nn[nH]n3)c2)no1 | i
CCCCn1ccc(N2CCC(c3ccccc3)CC2)c(Cl)c1=O | 3.7%
Cc1onc(-c2c(F)cccc2Cl)c1C(=O)N[C@@H]1C(=O)N2[C@@H]1SC(C)(C)[C@H]2C(=O)O | -3.9%
CC(C)(C)n1nc(-c2ccc(Cl)cc2)c2c(N)ncnc21 | 19.0%
Cc1cccc(C(=O)Nc2ccc3oc(-c4cccc5c(Br)cccc45)nc3c2)c1 | -21.3%
Fc1cccc(CNc2nc(-c3ccccc3C(F)(F)F)nc3ccccc23)c1 | i
N#Cc1ccc(CN2CCCC3(Cc4ccccc4NC3=O)C2)cc1 (centres undefined) | -9.3%
Cc1ccc(-c2cc(C(=O)Nc3ccc(-n4cccn4)cc3)c3ccccc3n2)cc1C | i
COc1ccc(NC(=O)C2=C(C)Nc3ncnn3C2c2ccc(C)o2)cc1 (centres undefined) | -14.3%
COc1cccc(-c2nc(-c3ccc(C(=O)O)cc3)no2)c1 | i
Cc1nc(CNc2ncnc3ccc(-c4ccoc4)cc23)cs1 | i
NC(=O)C1CCN(c2ncc(-c3ccc(Br)cc3)s2)CC1 | 3.9%
SMILES | nsP2pro primary | others
COCCn1c(C)cc(O)c(C(c2ccccc2OC)N2CCN(c3ccccc3)CC2)c1=O (centres undefined) | ? | nsP2 cell sec=2.6%
COC(=O)c1ccccc1NC(=O)c1cc2nc(-c3ccccc3)cc(-c3ccccc3)n2n1 | -19.0%
COc1ccccc1NC(=O)C1=C(C)Nc2ncnn2C1c1ccc[nH]1 (centres undefined) | 8.91µM* | nsP2 cell sec=4.9%
CCCN1CCN(C(=O)C2(c3ccc(NC(=O)C4CC4)cc3)CCCCC2)CC1 | -0.1%
O=C(Nc1ccc(Oc2ccccc2)cc1)N[C@H]1CO[C@H]2[C@@H]1OC[C@@H]2n1nnnc1Oc1ccc(-n2cncn2)cc1 | i
N#Cc1nc(-c2cccc3ccccc23)oc1NCc1ccccc1 | -6.0%
CN1CCN(C2=Nc3ccccc3Cc3ccccc32)CC1 | -0.7%
Nc1c(-c2ccccc2)nc(Cl)c2c(O)n[nH]c(=O)c12 | 9.88µM* | nsP2 cell sec=-1.8%;CHIKV NSP2 FL=-4.5%;Furin counter=-7.2%;nsP2 NS23 pep=i;Papain cs=24.1%;nsP2pro confirm=-6.7%;HCV NS3 4A cs=i
Clc1ccc(CSc2nc3ncc(Br)cc3[nH]2)cc1Cl | 4.9%
O=C(O)c1c(-c2ccccc2)no[n+]1[O-] | -10.4%
CC(=O)NCC(=O)N1CCC(c2cc(-c3ccc(F)cc3)n[nH]2)CC1 | i
COc1ccc(S(=O)(=O)c2cc3cc(OC)ccc3oc2=O)cc1 | -19.9%
OCCN1CCN(CCCN2c3ccccc3C=Cc3ccccc32)CC1 | 8.81µM* | nsP2 cell sec=-1.5%;CHIKV NSP2 FL=?;Furin counter=-8.0%;nsP2 NS23 pep=-3.9%;Papain cs=2.3%;nsP2pro confirm=0.0%;HCV NS3 4A cs=i
FC(F)(F)c1ccccc1-c1nccc(NCc2ccc(-c3cccnc3)cc2)n1 | 1.5%
